This is an account of results in PubChem BioAssay (NCI).

Among the test systems are SR leukemia; RPMI-8226 leukemia; OVCAR-8 ovarian; OVCAR-5 ovarian; OVCAR-4 ovarian; SK-OV-3 ovarian; IGROV1 ovarian; HS 578T breast; NCI/ADR-RES ovarian; OVCAR-3 ovarian.
Common to all, as to assay: NCI-60 one-dose screen, 48 h (100 = growth as untreated, 0 = no growth, -100 = all killed)
What all share (details): 10 µM unless noted

“And” between values parts separate entries of the source, which are not always exact repeats. Equal values may be shown once. Compounds without any hit were thinned out: in the full panel of roughly 83,000, 20% have a hit.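 Treatment: one concentration, 48 hours, 96-well format. Scoring: percent growth, with anything below 10 considered active.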 A number with no mark means an inactive call. The source made the active and inactive calls.

Take `COc1ccc(-c2cc(-c3cccnc3)nc3sc4c(Cl)nnnc4c23)cc1OC`: the growth in the test with SR leukemia is 6.41% (active); in the test on RPMI-8226 leukemia, 58%; in the test with OVCAR-8 ovarian it was 91.4%; with OVCAR-5 ovarian, 118%; in the test with OVCAR-4 ovarian, 96.5%; in the test on SK-OV-3 ovarian, 109%. Besides, the results for the growth in the test with IGROV1 ovarian, in the test on HS 578T breast and in the test with NCI/ADR-RES ovarian were 81.6%, 89.2% and 108%, respectively.
Consider `O=C(/C=C/c1ccc(F)cc1)Nc1ncc(Cc2ccc(F)cc2)s1`, for which the growth with SR leukemia is 25.2%; in the test with RPMI-8226 leukemia, 44.9%; in the test on OVCAR-8 ovarian, 51.9%; with OVCAR-5 ovarian, 62.8%; in the test on OVCAR-4 ovarian, 64.3%; in the test with IGROV1 ovarian, 46.8%. In addition, the values for the growth with OVCAR-3 ovarian, in the test with HS 578T breast and in the test with NCI/ADR-RES ovarian were 12.4%, 23% and 35.5%, respectively.
For the molecule `O=C(NNc1ccccc1)c1ccccc1`, the growth in the test with SR leukemia is 104%; with RPMI-8226 leukemia it was 82.2% and 76.6%; with OVCAR-8 ovarian, 106% and 73.5%; with OVCAR-5 ovarian, 77.2% and 68.7%; with OVCAR-4 ovarian it was 94.5% and 64.6%; with SK-OV-3 ovarian, 95.5% and 103%. Further, the growth in the test with HS 578T breast was 90.8% and 99.1%; with NCI/ADR-RES ovarian, 64.3% and 57.6%.
With `O=C1CCc2c(sc3[nH]c(=S)n(Cc4ccc(Cl)cc4)c(=O)c23)C1`, the growth in the test with SR leukemia was 17.9%; with RPMI-8226 leukemia, -25.5% (active); with OVCAR-8 ovarian it was 7.83% (active); in the test with OVCAR-5 ovarian, 11.7%; in the test with OVCAR-4 ovarian it was 12.4%; in the test with SK-OV-3 ovarian, -10.1% (active). The growth is 23.3% in the test on IGROV1 ovarian, 5.06% (active) in the test on HS 578T breast and -0.97% (active) with NCI/ADR-RES ovarian.
For the molecule `C/C=C(\C)C(=O)N[C@H]1CC[C@]2(C)C3CC[C@@]4(C)C(CC[C@@H]4C(C)N(C)C)C3CCC2[C@H]1OC(C)=O` (stereo partly specified), the growth was 7.3% (active) in the test with SR leukemia; -15.3% (active) in the test on RPMI-8226 leukemia; 24.9% in the test on OVCAR-8 ovarian; 22% with OVCAR-5 ovarian; -23.3% (active) with OVCAR-4 ovarian; 9.32% (active) in the test with IGROV1 ovarian. Also, the growth in the test with OVCAR-3 ovarian is -53.9% (active); in the test with HS 578T breast it was -39.9% (active); in the test on NCI/ADR-RES ovarian it was 16.5%.
For the molecule `CN1CCCc2cc(/C=C3\SC(=S)N(C(Cc4ccc(O)cc4)C(=O)O)C3=O)ccc21` (stereo unspecified), the growth with SR leukemia was 105%; with RPMI-8226 leukemia, 95.8%; with OVCAR-8 ovarian, 99.2%; in the test on OVCAR-5 ovarian, 101%; with OVCAR-4 ovarian, 98.2%; in the test with SK-OV-3 ovarian, 107%. For the same molecule, the figures for the growth with IGROV1 ovarian, in the test with HS 578T breast and with NCI/ADR-RES ovarian were 102%, 102% and 100%, respectively.
With `Cc1ccc(/C=C2\COc3ccc(O)c(O)c3C2=O)cc1`, the growth is 18% in the test on SR leukemia; -12.6% (active) in the test on RPMI-8226 leukemia; 4.95% (active) with OVCAR-8 ovarian; -22.1% (active) in the test on OVCAR-5 ovarian; 15.7% with OVCAR-4 ovarian; 50% in the test with SK-OV-3 ovarian. Moreover, the figures for the growth in the test on IGROV1 ovarian, with HS 578T breast and with NCI/ADR-RES ovarian were -37.4% (active), 20.5% and 3.13% (active), respectively.
As to `COc1ccc2nc3cc(Cl)ccc3c(NCCCNCCC(C)O)c2c1` (stereo unspecified), the growth in the test on SR leukemia was -37.3% (active); with RPMI-8226 leukemia, -19.8% (active); in the test with OVCAR-8 ovarian, 0.828% (active); with OVCAR-5 ovarian it was -18.8% (active); in the test with OVCAR-4 ovarian, -28.9% (active); with SK-OV-3 ovarian it was 3.74% (active). Further, the results for the growth in the test with IGROV1 ovarian, in the test on HS 578T breast and with NCI/ADR-RES ovarian were -10.7% (active), 0.958% (active) and 43.7%, respectively.
As to `COC1/C=C/OC2(C)Oc3c(C)c(O)c4c(O)c(c(C=NOC(c5ccccc5)c5ccccc5)c(O)c4c3C2=O)NC(=O)/C(C)=C/C=C/C(C)C(O)C(C)C(O)C(C)C(OC(C)=O)C1C` (stereo unspecified), the growth is -5.09% (active) with SR leukemia; 3.28% (active) with RPMI-8226 leukemia; 24.8% in the test with OVCAR-8 ovarian; 38.1% with OVCAR-5 ovarian; 15.2% with OVCAR-4 ovarian; 29.8% in the test with IGROV1 ovarian. For the same molecule, the growth in the test on OVCAR-3 ovarian is 11.9%; with HS 578T breast, -5.16% (active); with NCI/ADR-RES ovarian, 28.9%.
For `CC(=O)c1nn(-c2ccccc2)/c(=N/N=Cc2cn(-c3ccccc3)nc2-c2cc3ccccc3oc2=O)s1`, the growth was 88.1% in the test with SR leukemia; 102% in the test on RPMI-8226 leukemia; 103% in the test with OVCAR-8 ovarian; 106% in the test with OVCAR-5 ovarian; 104% in the test with OVCAR-4 ovarian; 106% in the test with SK-OV-3 ovarian. Further, the values for the growth in the test on IGROV1 ovarian, in the test with HS 578T breast and with NCI/ADR-RES ovarian were 107%, 115% and 107%, respectively.
In the case of `CCN1C(=O)/C(=c2\sc3n(c2=O)C2C(NN=3)N(CC)C(=O)N2CC)c2ccccc21` (stereo unspecified), the growth in the test with SR leukemia is 15.3%; with RPMI-8226 leukemia, 50.8%; in the test on OVCAR-8 ovarian, 31.8%; in the test with OVCAR-5 ovarian it was 54.2%; in the test with OVCAR-4 ovarian, 49.5%; in the test with SK-OV-3 ovarian, 54.5%. The results for the growth in the test on IGROV1 ovarian, in the test on HS 578T breast and in the test with NCI/ADR-RES ovarian were 29%, 24.4% and 5.59% (active), respectively.
Consider `Nn1c(-c2ccc(Cl)cc2)nc2c(-c3ccc(Cl)cc3)nc3ccc(Cl)cc3c2c1=O`, for which the growth with SR leukemia is -62.1% (active); in the test on RPMI-8226 leukemia it was 30.1%; in the test on OVCAR-8 ovarian it was 11.6%; in the test with OVCAR-5 ovarian, 68.7%; in the test with OVCAR-4 ovarian, -78.1% (active); in the test with SK-OV-3 ovarian, 20.3%. Besides, the growth was 7.14% (active) with IGROV1 ovarian, -14.1% (active) with HS 578T breast and 52.4% in the test on NCI/ADR-RES ovarian.
As to `COC(=O)/C=C1/SC(N2N=C(c3cccs3)CC2c2ccc(F)cc2)=NC1=O` (stereo unspecified), the growth with SR leukemia is 7.77% (active); with RPMI-8226 leukemia, -24.2% (active); with OVCAR-8 ovarian it was 44.1%; with OVCAR-5 ovarian it was 79.1%; with OVCAR-4 ovarian, 84.8%; in the test with SK-OV-3 ovarian, 89.2%. Moreover, the growth in the test with IGROV1 ovarian is 32.3%; with HS 578T breast, 84.6%; in the test on NCI/ADR-RES ovarian, 51.9%.
